Molecules are shown by their SMILES. Activity calls are given as the source filed them. How the source made its calls: active means hit-call score of the fitted dose curve at least 0.9, where 1 is the maximum; inactive means score below 0.9.

The first assay in a line: APR_HepG2_NuclearSize_72hr: Apredica 72-hour HepG2 Assay for Nuclear Size (AID 2282925). The settings on record: high-content imaging, actives raise or lower the signal. Put shortly:
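HepG2 cells were exposed to compounds at ten concentrations from 0.39 to 200 uM (duplicate, 0.5% DMSO final) for 72 hr. After fixation in 3.7% formaldehyde, nuclei were stained with Hoechst 33342 (2 ug/mL) and imaged at 20x.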
With `NCC1(Cc2noc(=O)[nH]2)CCCCC1`, the outcome was inactive.

Take `NCCO`: the result was inactive.

Regarding `CC1=C(/C=C/C(C)=C/C=C/C(C)=C/CO)C(C)(C)CCC1`, the compound was classed as inactive.

Take `Cc1cccc([N+](=O)[O-])c1C`: the result was inactive.

`CCCCCCCCCCCCCO`: the result was inactive.

For the compound `Cc1ccc(C(C)C)c(O)c1`, the compound was called inactive.

Consider `Nc1ccc(S(=O)(=O)c2ccc(N)cc2)cc1`, for which the call was inactive.

For `Nc1nc(N)c2nc(CNc3ccc(C(=O)N[C@@H](CCC(=O)O)C(=O)O)cc3)cnc2n1`, the result was inactive.

Turning to `CCCCc1ccc2c(n1)[C@@H](c1ccc(OC)cc1C[C@H](C)C(=O)O)[C@H](C(=O)O)[C@H]2c1ccc2c(c1)OCO2`, the outcome was inactive.

Another assay is described as follows: ATG_CRE_CIS: Attagene CIS-FACTORIAL HepG2 Assay for human cAMP Responsive Element (CRE) binding protein 3 (AID 2282926). The settings on record: HepG2 CRE cis-reporter, Attagene multiplexed mRNA; actives raise or lower the signal. Summed up: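 Transfected HepG2 were treated for 24 hours, then RNA was extracted and reporter cDNA amplified with sequence-specific primers. Labelled fragments were separated by capillary electrophoresis, and the CRE signal was fitted bidirectionally with DMSO as baseline.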
As to `O=C(N[C@@H](Cc1ccccc1)[C@@H](O)C(=O)N1C[C@@H](O)[C@@H](O)C1)c1cc2cc(Cl)ccc2[nH]1`, the compound was classed as inactive.

As to `CCCCCCCCCCCCCCCC`, the compound was called inactive.

Turning to `Cc1ccc(C)c(C)c1`, the call was inactive.

On to `C=CCOC(=O)c1ccccc1C(=O)OCC=C`, for which the compound was classed as inactive.

Consider `CCCCCCCCCCC`, for which the call was inactive.

Turning to `COc1cc(-c2nc(NC(=O)c3cc4cc(C)cc(C)c4n3CC(=O)O)sc2CCC2CCCCC2)c(OC)cc1Cl`, the AC50 was 36 µM (active).

Regarding `Cc1cc(NC(=O)C(=O)O)cc(C)c1Oc1ccc(O)c2c1CCC2`, the outcome was inactive.

`O=C(OCCCCCOC(=O)c1ccccc1)c1ccccc1`: the result was inactive.

Regarding `COC(=O)c1ccc(O)cc1`, the call was inactive.

For the compound `CCCCCCCC=O`, the call was inactive.

As to `CCCCC(CC)COC(=O)CC(C(=O)OCC(CC)CCCC)S(=O)(=O)O` (centres undefined), the result was inactive.

Turning to `C[Si]1(C)O[Si](C)(C)O[Si](C)(C)O[Si](C)(C)O1`, the compound was classed as inactive.

In the case of `C=CCc1ccc(O)c(OC)c1`, the compound was classed as inactive.

With `NS(=O)(=O)c1cc2c(cc1Cl)NCNS2(=O)=O`, the call was inactive.

As for `COc1cc(/C=C/C(=O)CC(=O)/C=C/c2ccc(O)c(OC)c2)ccc1O`, the call was inactive.

For the compound `CCOC(=O)CCC(=O)OCC`, the outcome was inactive.

On to `CC(CO)OC(C)CO` (centres undefined) (tested in a mixture with another compound), for which the result was inactive.

With `O=C(O)CCCCC(=O)O`, the call was inactive.

As to `Cc1cc(=O)[nH]c(=S)[nH]1`, the result was inactive.

`Cc1nc(-c2ccc3c(c2)CCN(CCC2CCC(NC(=O)/C=C/c4ccc(F)cc4)CC2)CC3)no1` (centres undefined): the compound was called inactive.

For the compound `Oc1ccc2c(c1)OC[C@@H](N1CCC(O)(c3ccc(F)cc3)CC1)[C@H]2O`, the call was inactive.

Take `NCC1(Cc2noc(=O)[nH]2)CCCCC1`: the result was inactive.

Consider `NCCO`, for which the compound was classed as inactive.

In the case of `CC1=C(/C=C/C(C)=C/C=C/C(C)=C/CO)C(C)(C)CCC1`, the outcome was inactive.

For `Cc1cccc([N+](=O)[O-])c1C`, the result was inactive.

Turning to `CCCCCCCCCCCCCO`, the AC50 is 10.3 µM (active).

For the compound `Cc1ccc(C(C)C)c(O)c1`, the result was inactive.

Consider `Nc1ccc(S(=O)(=O)c2ccc(N)cc2)cc1`, for which the outcome was inactive.

As for `Nc1nc(N)c2nc(CNc3ccc(C(=O)N[C@@H](CCC(=O)O)C(=O)O)cc3)cnc2n1`, the result was inactive.

On to `CCCCc1ccc2c(n1)[C@@H](c1ccc(OC)cc1C[C@H](C)C(=O)O)[C@H](C(=O)O)[C@H]2c1ccc2c(c1)OCO2`, for which the compound was called inactive.

Another assay can be described thus: ATG_CMV_CIS: Attagene CIS-FACTORIAL HepG2 Assay for human CMV (Internal Marker) (AID 2282928).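 Further: endpoint acts as a background internal control marker rather than a target.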 The settings on record: HepG2 CMV promoter reporter, transcription factor profiling; actives raise or lower the signal. Put shortly: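 After transient transfection of HepG2 with reporter transcription units driven by cis-regulatory promoters, cells receive test chemical for 24 h. Labeled reporter amplicons, digested with HpaI, are sized and quantified by capillary electrophoresis against DMSO.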
With `O=C(N[C@@H](Cc1ccccc1)[C@@H](O)C(=O)N1C[C@@H](O)[C@@H](O)C1)c1cc2cc(Cl)ccc2[nH]1`, the result was inactive.

For the compound `CCCCCCCCCCCCCCCC`, the outcome was inactive.

Consider `Cc1ccc(C)c(C)c1`, for which the compound was called inactive.

On to `C=CCOC(=O)c1ccccc1C(=O)OCC=C`, for which the AC50 was 26.2 µM (active).

Take `CCCCCCCCCCC`: the compound was classed as inactive.

`COc1cc(-c2nc(NC(=O)c3cc4cc(C)cc(C)c4n3CC(=O)O)sc2CCC2CCCCC2)c(OC)cc1Cl`: the AC50 was 3.3 µM (active).

Consider `Cc1cc(NC(=O)C(=O)O)cc(C)c1Oc1ccc(O)c2c1CCC2`, for which the compound was classed as inactive.

With `O=C(OCCCCCOC(=O)c1ccccc1)c1ccccc1`, the outcome was inactive.

`COC(=O)c1ccc(O)cc1`: the call was inactive.

On to `CCCCCCCC=O`, for which the result was inactive.

Consider `CCCCC(CC)COC(=O)CC(C(=O)OCC(CC)CCCC)S(=O)(=O)O` (centres undefined), for which the result was inactive.

As to `C[Si]1(C)O[Si](C)(C)O[Si](C)(C)O[Si](C)(C)O1`, the compound was called inactive.

For the compound `C=CCc1ccc(O)c(OC)c1`, the AC50 is 80.2 µM (active).

As to `NS(=O)(=O)c1cc2c(cc1Cl)NCNS2(=O)=O`, the outcome was inactive.

Turning to `COc1cc(/C=C/C(=O)CC(=O)/C=C/c2ccc(O)c(OC)c2)ccc1O`, the AC50 is 54.2 µM (active).

With `CCOC(=O)CCC(=O)OCC`, the call was inactive.

As for `CC(CO)OC(C)CO` (centres undefined) (tested in a mixture with another compound), the call was inactive.

Take `O=C(O)CCCCC(=O)O`: the compound was classed as inactive.

As for `Cc1cc(=O)[nH]c(=S)[nH]1`, the compound was called inactive.

As to `Cc1nc(-c2ccc3c(c2)CCN(CCC2CCC(NC(=O)/C=C/c4ccc(F)cc4)CC2)CC3)no1` (centres undefined), the call was inactive.

In the case of `Oc1ccc2c(c1)OC[C@@H](N1CCC(O)(c3ccc(F)cc3)CC1)[C@H]2O`, the result was inactive.

On to `NCC1(Cc2noc(=O)[nH]2)CCCCC1`, for which the call was inactive.

As for `NCCO`, the outcome was inactive.

`CC1=C(/C=C/C(C)=C/C=C/C(C)=C/CO)C(C)(C)CCC1`: the half-maximal activity concentration (AC50) is 193 µM (active).

As for `Cc1cccc([N+](=O)[O-])c1C`, the result was inactive.

With `CCCCCCCCCCCCCO`, the concentration at half-maximal activity (AC50) was 59.4 µM (active).

Regarding `Cc1ccc(C(C)C)c(O)c1`, the compound was called inactive.

`Nc1ccc(S(=O)(=O)c2ccc(N)cc2)cc1`: the outcome was inactive.

As for `Nc1nc(N)c2nc(CNc3ccc(C(=O)N[C@@H](CCC(=O)O)C(=O)O)cc3)cnc2n1`, the AC50 was 0.00818 µM (active).

For `CCCCc1ccc2c(n1)[C@@H](c1ccc(OC)cc1C[C@H](C)C(=O)O)[C@H](C(=O)O)[C@H]2c1ccc2c(c1)OCO2`, the result was inactive.

These data come from PubChem BioAssay (EPA / NIEHS).
